The test can be described thus: compound effects on hepatocellular carcinoma cell viability – HepG2, calcein-AM fluorescence, 48 h, basal, profiling panel (AID 1164). Further: test concentration not given here. The conditions noted are these: higher = more signal.
Regarding `COC(=O)C1(Cc2ccccc2)C=C2C(=C(C(C)C)C(=O)C2C)CN1` (stereo not drawn), the z-score was -1.75.
For `Cc1c(NC(=O)/C(C#N)=C/C=C/c2ccccc2[N+](=O)[O-])c(=O)n(-c2ccccc2)n1C` the value was -1.71; for `[N-]=[N+]=NCc1ccccc1C[C@@]1(C(=O)NCCN2CCOCC2)N=C(c2ccc(OCCCO)cc2)O[C@@H]1c1ccccc1N=[N+]=[N-]`, -1.05; for `C[n+]1ccc(CCCO)cc1`, -0.96.
The figure for `CN1C(=O)C2C=CC(C(O)c3c(F)cccc3Cl)N(Nc3ccccc3)C2C1=O` (stereo not drawn) is -1.18.
In the case of `C=C[C@@H](C)[C@H](OC(=O)Nc1ccc(SC)cc1)c1ccc(OCCO)cc1`, the z-score is 0.0237.
For `CC(C)C(O)C1C=CC2C(=O)N(C)C(=O)C2N1N(c1ccccc1)c1ccccc1` (stereo not drawn) the value was 0.689.
`O=C1c2ccccc2[C@](Cc2ccccc2I)(C(=O)NCc2ccccc2)[C@H](c2ccc(CO)cc2)N1C1CCCCC1`: the z-score is -0.36.
For `CC(=O)n1cc(C(O)C2C=CC3C(=O)N(Cc4ccccc4)C(=O)C3N2n2cnnc2)c2ccccc21` (stereo not drawn) the value was -0.392.
Consider `COc1cc2c(cc1OC)CN(C(=O)[C@H]1[C@@H]3C(=O)O[C@@H](c4ccccc4)[C@@H](c4ccccc4)N3[C@@H](c3ccc(OCCO)cc3)[C@]13C(=O)Nc1ccc(C#CC4(O)CCCCCC4)cc13)CC2`, for which the z-score is 1.17.
For `O=c1cccc(-c2ccc(C(F)(F)F)cc2)o1` the value was -0.701.
Regarding `COc1ccc(C(O)C2C=CC3C(=O)N(Cc4ccccc4)C(=O)C3N2n2cnnc2)c2ccccc12` (stereo not drawn), the z-score was 0.0591.
The figure for `CC(C)(C)OC(=O)CC[C@]1(C(=O)NCCN2CCOCC2)N=C(c2ccc(OCCCO)cc2)O[C@H]1c1ccccc1N=[N+]=[N-]` is 0.309.
